Reference: PubChem BioAssay AID602393 (Broad Institute, 2012)
Hit rate of the full screen: of about 350,000 compounds, about 7,000 (2%) were called active. Shown is part of a subset that was picked to be rich in actives. Unmarked numbers belong to inactive results. Rule as the data show it: active = activation above about 40%; inconclusive = no clear call, values can overlap the other calls; inactive = below that.

Assay: Bmi1 luciferase reporter increase in mESCs, primary screen, esBAF inhibitor project, mouse ES cells, Bmi1 luciferase knock-in, single point (AID 602393);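 also: 0% = median of the plate's neutral control wells and 100% = double that signal; a rise in the Bmi1 reporter signal indicates esBAF inhibition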
Settings: 24 h, at 12.5 µM, active compounds read high, 100% = twice the neutral-well signal

For `N#CC(=C1SC=CS1)c1nc(-c2ccccc2)cs1`, the reporter increase was 56.6% (active).
With `CN1/C(=C\C(=O)c2cccnc2Cl)C(C)(C)c2ccccc21` the reporter increase was 48.4% (active).
In the case of `O=C(CN1C(=O)COc2ccccc21)Nc1ccc(F)cc1`, the reporter increase is reported as 72.1% (active).
For `CCOC(=O)C1(Cc2ccccc2C)CCCN(C(=O)c2ccc(COC)o2)C1` (stereo unspecified), the reporter increase was 52.7% (active).
With `O=C1/C(=C/c2cccs2)CCc2ccccc21` the reporter increase was 56.4% (active).
For `COc1ccc(/C=C2\CCc3ccccc3C2=O)c(OC)c1OC`, the reporter increase was 35.7% (active).
With `CCc1cc(C(=O)Nc2nnc(C3CC3)s2)sc1C` the reporter increase was 53.3% (active).
With `Cc1cc(C(=O)Nc2nnc(C3CC3)s2)c(C)s1` the reporter increase was 62.3% (active).
With `O=S(=O)(Nc1ccc2nc(-c3ccco3)[nH]c2c1)c1ccccc1` the reporter increase was 60.3% (active).

Point of comparison: `O=S(=O)(Nc1ccc2cn[nH]c2c1)c1ccccc1`, reporter increase -0.15%. Against it:
- C[C@@H]1CN([C@@H](C)CO)C(=O)Cc2cc(NS(=O)(=O)c3ccc(Cl)cc3)ccc2O[C@H]1CN(C)CC1CCCCC1 — higher, 3.84%
- O=C(Cc1ccccn1)N1[C@@H]2CNc3ccccc3[C@@H]2[C@@H]1CO — lower, -1.83%
- O=C(c1cccnc1)N1C[C@H]2[C@@H](c3ccccc31)[C@H](CO)N2C(=O)C1CCCCC1 — lower, -4.74%
- CCC(=O)Nc1ccc2c(c1)C(=O)N(C)C[C@H](OC)[C@H](C)CN(C(=O)C1CCC1)[C@@H](C)CO2 — lower, -5.69%
- CC(C)Nc1nnc(SCC(=O)/C=C2\N(C)c3ccccc3C2(C)C)s1 — higher, -0.0975%
- CC(=O)Nc1cccc(OCC(=O)/C=C2\N(C)c3ccccc3C2(C)C)c1 — lower, -12.2%
- C[C@@H]1CCCCO[C@H](CN(C)S(C)(=O)=O)[C@@H](C)CN([C@@H](C)CO)C(=O)c2cc(NC(=O)CCC(F)(F)F)ccc2O1 — lower, -0.325%
- CCCNC(=O)[C@H]1[C@H](CO)[C@H]2Cn3c(ccc(C4=CCCC4)c3=O)[C@H]2N1C(=O)CC — lower, -0.965%
- O=C(CN1C(=O)COc2ccc(Cl)cc21)Nc1ccc(N2CCOCC2)cc1 — lower, -1.03%
- CC(OC(=O)CN1C(=O)COc2ccccc21)C(=O)NCc1ccc(F)cc1 (stereo unspecified) — lower, -4.32%
- Cc1noc(C)c1NC(=O)N(C)C[C@@H]1OCCCC[C@H](C)Oc2ccc(NC(=O)CCC(F)(F)F)cc2C(=O)N([C@@H](C)CO)C[C@@H]1C — lower, -15%
- CN(C)C(=O)C[C@@H]1CC[C@@H](NS(=O)(=O)c2ccccc2)[C@H](CO)O1 — lower, -9.26%
- CCOC(=O)C1(Cc2ccccc2C)CCCN(S(C)(=O)=O)C1 (stereo unspecified) — lower, -5.66%
- CCOC(=O)C1(Cc2ccccc2C)CCCN(C(=O)CN2C(=O)CSC2=O)C1 (stereo unspecified) — higher, 15.7%
- COc1cccc(C(=O)Nc2ccc3c(c2)C(=O)N(C)[C@@H]2CC[C@H](CC(=O)NCCCN4CCOCC4)O[C@H]2CO3)c1 — higher, 6.81%
- C[C@@H]1CN([C@@H](C)CO)C(=O)c2cc(NS(=O)(=O)c3cn(C)cn3)ccc2O[C@@H](C)CCCCO[C@H]1CN(C)S(=O)(=O)c1cccs1 — lower, -0.192%
- Cc1ccc(S(=O)(=O)Nc2ccc3c(c2)C(=O)N([C@H](C)CO)C[C@@H](C)[C@H](CN(C)C(=O)Nc2ccc(C(F)(F)F)cc2)OCCCC[C@H](C)O3)cc1 — lower, -0.527%
- O=S(=O)(c1cccs1)N1CCc2ccccc2C1 — lower, -5.9%
- COc1ccc(/C=N/NC(=O)C2CC2)c(OC)c1OC — lower, -5.72%
- COc1ccc(/C=C2/CCCc3ccccc3C2=O)cc1 — higher, 23.6%
- c1ccc2c(c1)CCc1snnc1-2 — lower, -3.35%
- O=C(C[C@H]1C=C[C@@H](NS(=O)(=O)c2ccc(F)cc2)[C@@H](CO)O1)NC1CCC1 — lower, -2.06%
- CO[C@H]1CN(C)C(=O)c2cc(NS(C)(=O)=O)ccc2OC[C@@H](C)N(C)C[C@@H]1C — higher, 0.827%
- CN1CCCCN2[C@@H](CO)[C@@H](c3ccc(C4=CCCC4)cc3)[C@@H]2C1 — lower, -22.1%
- O=C(Nc1nnc(C2CC2)s1)C1=NN(C2CCS(=O)(=O)C2)C(=O)CC1 (stereo unspecified) — higher, 4.96%
- CCc1nnc(NC(=O)c2cc(S(=O)(=O)N3CCCCC3)ccc2C)s1 — higher, 8.45%
- COc1ccc2c(CC(=O)Nc3nnc(C4CC4)s3)coc2c1 — higher, 4.79%
- CCc1ccccc1OCC(=O)Nc1nnc(C2CC2)s1 — higher, 1.33%
- COCc1cn(CC[C@H]2CC[C@H](NC(=O)c3ccncc3)[C@H](CO)O2)nn1 — lower, -3.19%
- CN1C[C@H]2[C@@H](c3ccccc31)[C@@H](CO)N2C(=O)Nc1ccccc1 — higher, 3.76%
- Cn1c(CCN2CCCC2)nc2cc(NS(=O)(=O)c3ccccc3)ccc21 — higher, 1.19%
